# Laboratory results published in the supplement of paper PMC12282887.
# ± gives the standard deviation of the averaged measurements.
# Key:
# Test in all cases: promoter activity interaction Z-score (Lux/OD deviation from empty-vector control); higher = stronger promoter induction by the compound
# [1] = tested on: E. coli BW25113 acrABp lux reporter
# Summary of the method: (§1)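 Four 1:2 dilutions of each compound were tested in biological duplicates on E. coli BW25113 carrying low-copy luxCDABE promoter reporters, either wild type or deleted for one of three genes. Cultures of 40 µl LB Lennox in 384-well plates were kept at 37°C and read for OD600 and luminescence every 30 min for 12 h. Integration windows were 0–8 h for wild type and 1–9 h for deletion strains, and wells under 10% of the median growth value were discarded. The score is a Z-transformed residual of growth-normalised luminescence relative to a control fit.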
# [2] = tested on: E. coli BW25113 micFp lux reporter
# Summary of the method: as §1
# [3] = tested on: E. coli BW25113 ompFp lux reporter
# Summary of the method: as §1
# [4] = tested on: E. coli BW25113 robp lux reporter
# Summary of the method: as §1
# [5] = tested on: E. coli BW25113 soxSp lux reporter
# Summary of the method: as §1
# [6] = tested on: E. coli BW25113 tolCp lux reporter
# Summary of the method: as §1
# [7] = 17 µg/ml, genetic background: wild type
# [8] = 17 µg/ml, genetic background: ΔmarA
# [9] = 17 µg/ml, genetic background: Δrob
# [10] = 17 µg/ml, genetic background: ΔsoxS
# [11] = 34 µg/ml, genetic background: wild type
# [12] = 34 µg/ml, genetic background: ΔmarA
# [13] = 34 µg/ml, genetic background: Δrob
# [14] = 34 µg/ml, genetic background: ΔsoxS
# [15] = 68.1 µg/ml, genetic background: wild type
# [16] = 68.1 µg/ml, genetic background: ΔmarA
# [17] = 68.1 µg/ml, genetic background: Δrob
# [18] = 68.1 µg/ml, genetic background: ΔsoxS
# [19] = 136.2 µg/ml, genetic background: wild type
# [20] = 136.2 µg/ml, genetic background: ΔmarA
# [21] = 136.2 µg/ml, genetic background: Δrob
# [22] = 136.2 µg/ml, genetic background: ΔsoxS
smiles,measurement,setting,value
C[C@]12CC[C@@H]3c4ccc(O)cc4CC[C@H]3[C@@H]1CC[C@@H]2O [Estradiol],promoter activity interaction Z-score,[1]; [7],0.298 ± 0.0088
same,promoter activity interaction Z-score,[1]; [8],-0.217 ± 0.5
same,promoter activity interaction Z-score,[1]; [9],-0.138 ± 0.15
same,promoter activity interaction Z-score,[1]; [10],-0.335 ± 0.57
same,promoter activity interaction Z-score,[1]; [11],0.101 ± 0.01
same,promoter activity interaction Z-score,[1]; [12],0.101 ± 1.4
same,promoter activity interaction Z-score,[1]; [13],-0.0321 ± 0.063
same,promoter activity interaction Z-score,[1]; [14],-0.0568 ± 0.0019
same,promoter activity interaction Z-score,[1]; [15],-0.0194 ± 0.39
same,promoter activity interaction Z-score,[1]; [16],1.6 ± 0.16
same,promoter activity interaction Z-score,[1]; [17],-0.247 ± 0.35
same,promoter activity interaction Z-score,[1]; [18],-0.0269 ± 0.066
same,promoter activity interaction Z-score,[1]; [19],0.225 ± 0.041
same,promoter activity interaction Z-score,[1]; [20],-0.22 ± 0.31
same,promoter activity interaction Z-score,[1]; [21],-0.28 ± 0.4
same,promoter activity interaction Z-score,[1]; [22],0.453 ± 0.73
same,promoter activity interaction Z-score,[2]; [7],0.105 ± 0.31
same,promoter activity interaction Z-score,[2]; [8],-0.0854 ± 0.0072
same,promoter activity interaction Z-score,[2]; [9],-0.132 ± 0.0023
same,promoter activity interaction Z-score,[2]; [10],-0.254 ± 0.061
same,promoter activity interaction Z-score,[2]; [11],-0.221 ± 0.34
same,promoter activity interaction Z-score,[2]; [12],-0.0642 ± 0.01
same,promoter activity interaction Z-score,[2]; [13],-0.194 ± 0.16
same,promoter activity interaction Z-score,[2]; [14],0.292 ± 0.13
same,promoter activity interaction Z-score,[2]; [15],0.178 ± 0.23
same,promoter activity interaction Z-score,[2]; [16],0.0617 ± 0.15
same,promoter activity interaction Z-score,[2]; [17],-0.166 ± 0.3
same,promoter activity interaction Z-score,[2]; [18],0.179 ± 0.19
same,promoter activity interaction Z-score,[2]; [19],0.028 ± 0.51
same,promoter activity interaction Z-score,[2]; [20],0.118 ± 0.11
same,promoter activity interaction Z-score,[2]; [21],-0.079 ± 0.16
same,promoter activity interaction Z-score,[2]; [22],0.578 ± 0.0079
same,promoter activity interaction Z-score,[3]; [7],0.501 ± 0.11
same,promoter activity interaction Z-score,[3]; [8],-0.126 ± 0.37
same,promoter activity interaction Z-score,[3]; [9],-0.146 ± 0.11
same,promoter activity interaction Z-score,[3]; [10],0.0169 ± 0.25
same,promoter activity interaction Z-score,[3]; [11],-0.603 ± 0.43
same,promoter activity interaction Z-score,[3]; [12],-0.0141 ± 0.44
same,promoter activity interaction Z-score,[3]; [13],-0.554 ± 0.48
same,promoter activity interaction Z-score,[3]; [14],-0.0316 ± 0.18
same,promoter activity interaction Z-score,[3]; [15],-0.329 ± 0.44
same,promoter activity interaction Z-score,[3]; [16],0.821 ± 0.84
same,promoter activity interaction Z-score,[3]; [17],-0.486 ± 0.4
same,promoter activity interaction Z-score,[3]; [18],-0.581 ± 0.16
same,promoter activity interaction Z-score,[3]; [19],-0.397 ± 0.85
same,promoter activity interaction Z-score,[3]; [20],-0.336 ± 0.37
same,promoter activity interaction Z-score,[3]; [21],-0.534 ± 0.93
same,promoter activity interaction Z-score,[3]; [22],-0.638 ± 0.074
same,promoter activity interaction Z-score,[4]; [7],0.7215 ± 0.0031
same,promoter activity interaction Z-score,[4]; [8],0.25 ± 0.44
same,promoter activity interaction Z-score,[4]; [9],-0.0547 ± 0.13
same,promoter activity interaction Z-score,[4]; [10],0.453 ± 0.085
same,promoter activity interaction Z-score,[4]; [11],-0.0162 ± 0.89
same,promoter activity interaction Z-score,[4]; [12],-0.0102 ± 0.92
same,promoter activity interaction Z-score,[4]; [13],-0.0213 ± 0.28
same,promoter activity interaction Z-score,[4]; [14],0.926 ± 0.78
same,promoter activity interaction Z-score,[4]; [15],0.13 ± 0.81
same,promoter activity interaction Z-score,[4]; [16],1.9 ± 0.56
same,promoter activity interaction Z-score,[4]; [17],-0.509 ± 0.5
same,promoter activity interaction Z-score,[4]; [18],0.373 ± 0.42
same,promoter activity interaction Z-score,[4]; [19],0.104 ± 0.37
same,promoter activity interaction Z-score,[4]; [20],0.282 ± 0.21
same,promoter activity interaction Z-score,[4]; [21],-0.478 ± 0.3
same,promoter activity interaction Z-score,[4]; [22],0.863 ± 0.52
same,promoter activity interaction Z-score,[5]; [7],0.266 ± 0.12
same,promoter activity interaction Z-score,[5]; [8],0.0464 ± 0.17
same,promoter activity interaction Z-score,[5]; [9],-0.0494 ± 0.027
same,promoter activity interaction Z-score,[5]; [10],0.159 ± 0.028
same,promoter activity interaction Z-score,[5]; [11],-0.15 ± 0.012
same,promoter activity interaction Z-score,[5]; [12],0.102 ± 0.021
same,promoter activity interaction Z-score,[5]; [13],-0.334 ± 0.0093
same,promoter activity interaction Z-score,[5]; [14],0.0514 ± 0.057
same,promoter activity interaction Z-score,[5]; [15],-0.196 ± 0.013
same,promoter activity interaction Z-score,[5]; [16],0.057 ± 0.029
same,promoter activity interaction Z-score,[5]; [17],-0.104 ± 0.2
same,promoter activity interaction Z-score,[5]; [18],0.254 ± 0.52
same,promoter activity interaction Z-score,[5]; [19],-0.422 ± 0.035
same,promoter activity interaction Z-score,[5]; [20],-0.276 ± 0.077
same,promoter activity interaction Z-score,[5]; [21],-0.275 ± 0.2
same,promoter activity interaction Z-score,[5]; [22],-0.137 ± 0.099
same,promoter activity interaction Z-score,[6]; [7],0.895 ± 0.21
same,promoter activity interaction Z-score,[6]; [8],-0.343 ± 0.88
same,promoter activity interaction Z-score,[6]; [9],-0.103 ± 1
same,promoter activity interaction Z-score,[6]; [10],-0.491 ± 0.4
same,promoter activity interaction Z-score,[6]; [11],-0.0124 ± 0.71
same,promoter activity interaction Z-score,[6]; [12],-0.745 ± 0.26
same,promoter activity interaction Z-score,[6]; [13],-0.126 ± 1.3
same,promoter activity interaction Z-score,[6]; [14],0.321 ± 0.44
same,promoter activity interaction Z-score,[6]; [15],-0.293 ± 0.52
same,promoter activity interaction Z-score,[6]; [16],0.492 ± 0.095
same,promoter activity interaction Z-score,[6]; [17],0.143 ± 0.3
same,promoter activity interaction Z-score,[6]; [18],0.521 ± 0.57
same,promoter activity interaction Z-score,[6]; [19],0.506 ± 0.79
same,promoter activity interaction Z-score,[6]; [20],-0.446 ± 0.55
same,promoter activity interaction Z-score,[6]; [21],-0.721 ± 0.35
same,promoter activity interaction Z-score,[6]; [22],0.191 ± 0.75
